Results as given in PubChem BioAssay (NCI).
About 83,000 compounds went through this panel and 20% of them were active in at least one assay; those are over-represented in the sample as a whole.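 Treatment: one concentration, 48 hours, 96-well format. Scoring: percent growth, with anything below 10 considered active.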 A number with no mark means an inactive call. Calls of active or inactive are those of the source.

These compounds were tested on TK-10 renal (assay: NCI-60 one-dose screen, 48 h (100 = growth as untreated, 0 = no growth, -100 = all killed)). Conditions: 10 µM unless noted.
In the case of `O=C(c1ccc(Br)cc1)C(Br)C(c1ccc(Cl)cc1)C(c1ccccc1)[N+](=O)[O-]` (stereo not drawn), the growth is reported as 103%.
`CN1CCOCCN(C)Cc2ccc3ccc(cc3c2)CN(C)CCOCCN(C)Cc2ccc3ccc(cc3c2)C1` gave a growth of 97.4%.
In the case of `COc1ccc(CN2C(=O)OC(C)(COC(C)=O)C2=O)cc1` (stereo not drawn), the growth is reported as 104%.
`CN(C)c1ccc(/C=N\NC(=O)c2ccc3nc(-c4ccc(Cl)cc4)[nH]c3c2)cc1` showed a growth of 94.4%.
In the case of `COCCn1cc(-c2csc(-c3c[nH]c4ccc(F)cc34)n2)c2cccnc21`, the growth is reported as 33.1%.
`C/C(Cc1ccc(Cl)cc1)=C(\c1ccc(OCCN2CCCCCC2)cc1)c1ccc(OC(=O)c2ccccc2)cc1` showed a growth of 67%.

These compounds were tested on ACHN renal in the same assay as above. Conditions: 10 µM unless noted.
`COCCn1cc(-c2csc(-c3c[nH]c4ccccc34)n2)c2cccnc21` was tested, and the growth was 49.6%.
`CN1C(=O)/C(=C/c2ccc(C(=O)Nc3ncc(Cc4cccc(C(F)(F)F)c4)s3)cc2)SC1=S` gave a growth of 32.4%.
`Nc1ncnc2c1N=C(c1ccc(Cl)cc1)CC(c1cccc(Nc3ccnc4cc(Cl)ccc34)c1)N2` (stereo not drawn) was tested, and the growth was 84.2%.
In the case of `COC(=O)[C@]1(C)CCC[C@]2(C)[C@H]3C[C@@H]4[C@H]5[C@@H]6CC/C(=N\OCC/C(N)=N/O)[C@H]5[C@@]3(CC[C@H]21)CC4(C(C)C)O6`, the growth is reported as 68.4%.
In the case of `CC(C)(C)CC(C)(C)Nc1c(-c2c(O)c3ccccc3oc2=O)nc2sc3ccccc3n12`, the growth is reported as 33.7%.
In the case of `C=C(c1ccc(C(=O)O)c(F)c1)c1cc2c(cc1C)C(C)(C)CCC2(C)C`, the growth is reported as 79%.
Compound `Nc1nc(N(Cc2ccccc2)c2ccccc2)c2cn[nH]c2n1` has a growth of 71.2%.
With `CNC(=O)NCC1OC(n2cnc3c(NC(=O)Nc4ccccc4)ncnc32)C2OC(=O)CC12` (stereo not drawn) the growth was 94.9%.
`Cc1ccc2cnc(N)c(C#Cc3cc(C(=O)Nc4ccc(CN5CCN(C)CC5)c(C(F)(F)F)c4)cnc3C)c2c1` was tested, and the growth was -100% (active).
For `COC(=O)[C@@]1(C)CC[C@]2(C)CC[C@]3(C)C4=CC=C5C(=CC(=O)C(O)=C5C)[C@]4(C)[C@@H](O)C[C@@]3(C)[C@@H]2C1`, the growth was -49.9% (active).
`Cc1cc(Cl)nc(N2CCN(CCNc3ccnc4cc(Cl)ccc34)CC2)n1` showed a growth of 58.2%.
Compound `COc1ccc2c(c1)CC[C@@H]1[C@@H]2CC[C@]2(C)c3c(cc(C#N)c4c3sc3ccccc34)C[C@@H]12` has a growth of 105%.
In the case of `C=C1C(=O)O[C@H]2[C@H]1CC/C(COC(=O)NCc1ccc(Cn3c(=O)sn(-c4ccc(I)cc4)c3=O)cc1)=C\CC[C@@]1(C)O[C@@H]21`, the growth is reported as 69.7%.
Work on `O=C(c1ccc(Br)cc1)C(Br)C(c1ccc(Cl)cc1)C(c1ccccc1)[N+](=O)[O-]` (stereo not drawn) yielded a growth of 102%.
`CN1CCOCCN(C)Cc2ccc3ccc(cc3c2)CN(C)CCOCCN(C)Cc2ccc3ccc(cc3c2)C1` showed a growth of 98.5%.
Compound `CN(C)c1ccc(/C=N\NC(=O)c2ccc3nc(-c4ccc(Cl)cc4)[nH]c3c2)cc1` has a growth of 35.7%.
In the case of `COCCn1cc(-c2csc(-c3c[nH]c4ccc(F)cc34)n2)c2cccnc21`, the growth is reported as 41.9%.
